{"source": "PubChem BioAssay (NCI)", "note": "About 83,000 compounds went through this panel and 20% of them were active in at least one assay; those are over-represented in the sample as a whole.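 A percent growth of 40 corresponds to 60% growth inhibition; 0 means no net growth; -100 means all cells died. Active threshold: below 10.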 A number with no mark means an inactive call. Active and inactive are the calls of the source.", "data": [{"tested_on": "HL-60(TB) leukemia", "assay": "NCI-60 one-dose screen, 48 h (100 = growth as untreated, 0 = no growth, -100 = all killed)", "details": "10 µM unless noted", "values": [{"smiles": "N#C/C(=C\\c1ccc([N+](=O)[O-])cc1)n1nnc2cc(F)c(F)cc21", "growth": "-27% (active)"}, {"smiles": "COC(=O)N1CC(Oc2ccccn2)C2CC1c1ccccc1O2", "note": "(stereo not drawn)", "growth": "99.8%"}, {"smiles": "CCCCc1nc(Cl)c(C2CC(c3ccc(S(N)(=O)=O)cc3)=NN2c2cc(Cl)cc(Cl)c2)[nH]1", "note": "(stereo not drawn)", "growth": "9.72% (active)"}]}]}
